# A number with no mark means an inactive call.
# Legend:
# Assay in all cases: log2 ratio of Biotin-Ahx-Ub-VS probe labelling (fragment/DMSO); higher = less target engagement (more negative = stronger competition), active = hit call of the paper (q ≤ 0.05, log2 ratio ≤ -1)
# Settings in all cases: compound concentration: 200 uM; treatment time: 3 h
# [1] = biological target: T1, USP42 (UniProt Q9H9J4)
# T1 sequence (whole entry): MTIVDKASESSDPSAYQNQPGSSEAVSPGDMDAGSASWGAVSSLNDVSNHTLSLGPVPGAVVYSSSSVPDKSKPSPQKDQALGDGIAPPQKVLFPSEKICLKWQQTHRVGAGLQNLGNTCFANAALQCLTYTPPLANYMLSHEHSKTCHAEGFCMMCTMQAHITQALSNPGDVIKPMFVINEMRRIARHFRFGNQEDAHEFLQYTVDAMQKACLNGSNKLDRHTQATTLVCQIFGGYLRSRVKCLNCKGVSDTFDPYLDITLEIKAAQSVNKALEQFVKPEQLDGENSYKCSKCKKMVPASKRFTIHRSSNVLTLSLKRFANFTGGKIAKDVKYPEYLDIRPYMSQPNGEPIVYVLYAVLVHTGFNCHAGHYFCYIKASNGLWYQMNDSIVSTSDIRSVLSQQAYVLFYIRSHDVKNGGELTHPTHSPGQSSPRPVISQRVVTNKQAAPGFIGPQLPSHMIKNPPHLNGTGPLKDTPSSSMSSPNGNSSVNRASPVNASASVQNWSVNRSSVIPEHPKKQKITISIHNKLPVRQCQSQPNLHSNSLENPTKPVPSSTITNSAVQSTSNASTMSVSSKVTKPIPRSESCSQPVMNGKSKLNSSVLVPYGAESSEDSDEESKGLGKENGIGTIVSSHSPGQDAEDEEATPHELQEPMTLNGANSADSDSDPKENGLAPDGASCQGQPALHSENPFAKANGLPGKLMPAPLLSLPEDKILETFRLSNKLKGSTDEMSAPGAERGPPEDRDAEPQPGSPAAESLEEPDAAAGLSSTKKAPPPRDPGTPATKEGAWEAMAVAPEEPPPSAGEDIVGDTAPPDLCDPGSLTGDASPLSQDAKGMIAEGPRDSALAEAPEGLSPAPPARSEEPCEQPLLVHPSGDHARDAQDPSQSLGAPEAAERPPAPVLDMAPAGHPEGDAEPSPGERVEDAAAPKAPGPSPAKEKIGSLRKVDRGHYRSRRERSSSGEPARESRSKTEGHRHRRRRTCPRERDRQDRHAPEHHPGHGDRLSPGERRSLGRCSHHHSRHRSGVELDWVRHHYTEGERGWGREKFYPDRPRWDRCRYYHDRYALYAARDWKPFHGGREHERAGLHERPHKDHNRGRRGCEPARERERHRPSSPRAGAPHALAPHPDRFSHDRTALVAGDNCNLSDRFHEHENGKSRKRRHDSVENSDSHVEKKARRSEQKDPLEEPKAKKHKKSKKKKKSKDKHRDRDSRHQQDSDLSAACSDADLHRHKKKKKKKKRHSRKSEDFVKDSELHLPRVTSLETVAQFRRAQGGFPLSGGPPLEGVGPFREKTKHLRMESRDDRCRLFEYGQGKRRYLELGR
# Method in brief: (§1)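 HEK293T lysate (495 µg per sample, in Tris/CHAPS/IGEPAL buffer with protease inhibitors) was exposed in triplicate for 3 h to fragment at 200 µM or to vehicle, then to Biotin-Ahx-Ub-VS at 0.5 µM final for 1 h. Labelled DUBs were enriched on NeutrAvidin, digested with LysC and trypsin, and analysed by diaPASEF LC-MS/MS. Spectronaut label-free quantities were normalised to the global median, and values are average log2 ratios of fragment over vehicle from an unpaired t-test. Only proteins with ≥2 unique peptides were used.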
# [2] = biological target: USP46 (UniProt P62068)
# Method in brief: as §1
# [3] = biological target: T2, USP47 (UniProt Q96K76)
# T2 sequence (whole entry): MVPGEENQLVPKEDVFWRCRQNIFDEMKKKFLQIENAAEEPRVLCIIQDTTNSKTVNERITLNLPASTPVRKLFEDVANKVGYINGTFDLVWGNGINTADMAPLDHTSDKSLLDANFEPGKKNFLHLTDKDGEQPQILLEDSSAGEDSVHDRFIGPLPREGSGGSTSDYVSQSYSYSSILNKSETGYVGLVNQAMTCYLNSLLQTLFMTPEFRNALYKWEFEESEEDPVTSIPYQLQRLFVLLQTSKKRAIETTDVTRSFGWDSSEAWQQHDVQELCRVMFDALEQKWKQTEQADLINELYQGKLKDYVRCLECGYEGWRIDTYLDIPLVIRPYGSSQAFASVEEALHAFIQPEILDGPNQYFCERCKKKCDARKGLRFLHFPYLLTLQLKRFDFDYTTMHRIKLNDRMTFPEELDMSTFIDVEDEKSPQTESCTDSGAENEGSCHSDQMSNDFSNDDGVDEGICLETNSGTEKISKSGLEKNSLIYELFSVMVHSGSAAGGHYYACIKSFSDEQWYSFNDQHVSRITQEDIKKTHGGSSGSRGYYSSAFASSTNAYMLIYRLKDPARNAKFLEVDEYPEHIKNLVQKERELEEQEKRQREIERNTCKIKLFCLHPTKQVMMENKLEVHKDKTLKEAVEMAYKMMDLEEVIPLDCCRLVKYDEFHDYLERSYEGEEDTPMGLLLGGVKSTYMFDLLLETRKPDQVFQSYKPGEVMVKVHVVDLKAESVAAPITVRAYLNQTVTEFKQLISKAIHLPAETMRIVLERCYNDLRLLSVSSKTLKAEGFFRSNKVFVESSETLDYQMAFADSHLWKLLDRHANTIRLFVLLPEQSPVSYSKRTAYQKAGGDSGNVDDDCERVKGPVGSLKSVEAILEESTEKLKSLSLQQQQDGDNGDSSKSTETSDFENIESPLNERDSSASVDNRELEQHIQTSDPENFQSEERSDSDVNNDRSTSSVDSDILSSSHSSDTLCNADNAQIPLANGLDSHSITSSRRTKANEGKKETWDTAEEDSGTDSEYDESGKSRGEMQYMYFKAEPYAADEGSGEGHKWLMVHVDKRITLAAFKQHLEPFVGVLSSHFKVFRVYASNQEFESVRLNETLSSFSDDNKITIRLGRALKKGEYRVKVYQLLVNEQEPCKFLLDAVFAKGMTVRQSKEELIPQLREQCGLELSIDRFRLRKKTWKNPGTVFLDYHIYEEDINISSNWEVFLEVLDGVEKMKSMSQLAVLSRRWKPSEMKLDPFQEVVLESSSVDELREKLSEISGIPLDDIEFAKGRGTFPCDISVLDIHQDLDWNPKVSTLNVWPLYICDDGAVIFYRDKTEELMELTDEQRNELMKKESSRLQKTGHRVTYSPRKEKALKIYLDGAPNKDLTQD
# Method in brief: as §1
# [4] = biological target: T3, USP48 (UniProt Q86UV5)
# T3 sequence (whole entry): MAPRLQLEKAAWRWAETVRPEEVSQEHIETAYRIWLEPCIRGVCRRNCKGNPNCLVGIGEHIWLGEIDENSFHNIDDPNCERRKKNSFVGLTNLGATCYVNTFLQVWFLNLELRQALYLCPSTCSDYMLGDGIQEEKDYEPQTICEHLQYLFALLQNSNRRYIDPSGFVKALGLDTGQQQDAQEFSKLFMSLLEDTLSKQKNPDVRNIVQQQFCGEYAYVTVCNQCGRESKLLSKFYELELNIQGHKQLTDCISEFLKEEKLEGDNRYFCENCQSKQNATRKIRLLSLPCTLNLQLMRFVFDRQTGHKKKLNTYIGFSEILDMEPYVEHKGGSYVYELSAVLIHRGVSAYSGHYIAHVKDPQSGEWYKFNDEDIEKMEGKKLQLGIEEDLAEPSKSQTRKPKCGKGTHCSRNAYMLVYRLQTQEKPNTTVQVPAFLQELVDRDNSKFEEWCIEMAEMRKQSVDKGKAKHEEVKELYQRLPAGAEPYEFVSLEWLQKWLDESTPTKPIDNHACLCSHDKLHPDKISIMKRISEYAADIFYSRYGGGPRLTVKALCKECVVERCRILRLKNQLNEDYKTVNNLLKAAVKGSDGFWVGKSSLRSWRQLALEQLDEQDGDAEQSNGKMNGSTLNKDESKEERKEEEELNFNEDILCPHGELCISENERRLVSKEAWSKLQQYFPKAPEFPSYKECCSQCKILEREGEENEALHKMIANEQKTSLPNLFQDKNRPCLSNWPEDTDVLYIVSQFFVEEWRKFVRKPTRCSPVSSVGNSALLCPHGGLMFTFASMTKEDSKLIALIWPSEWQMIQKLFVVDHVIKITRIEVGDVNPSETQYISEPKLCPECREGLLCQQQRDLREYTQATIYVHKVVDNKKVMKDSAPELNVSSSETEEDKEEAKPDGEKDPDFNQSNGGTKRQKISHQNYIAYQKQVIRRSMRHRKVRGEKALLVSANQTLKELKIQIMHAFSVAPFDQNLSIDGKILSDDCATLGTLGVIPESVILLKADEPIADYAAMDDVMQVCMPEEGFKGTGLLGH
# Method in brief: as §1
# [5] = biological target: T4, USP5 (UniProt P45974)
# T4 sequence (whole entry): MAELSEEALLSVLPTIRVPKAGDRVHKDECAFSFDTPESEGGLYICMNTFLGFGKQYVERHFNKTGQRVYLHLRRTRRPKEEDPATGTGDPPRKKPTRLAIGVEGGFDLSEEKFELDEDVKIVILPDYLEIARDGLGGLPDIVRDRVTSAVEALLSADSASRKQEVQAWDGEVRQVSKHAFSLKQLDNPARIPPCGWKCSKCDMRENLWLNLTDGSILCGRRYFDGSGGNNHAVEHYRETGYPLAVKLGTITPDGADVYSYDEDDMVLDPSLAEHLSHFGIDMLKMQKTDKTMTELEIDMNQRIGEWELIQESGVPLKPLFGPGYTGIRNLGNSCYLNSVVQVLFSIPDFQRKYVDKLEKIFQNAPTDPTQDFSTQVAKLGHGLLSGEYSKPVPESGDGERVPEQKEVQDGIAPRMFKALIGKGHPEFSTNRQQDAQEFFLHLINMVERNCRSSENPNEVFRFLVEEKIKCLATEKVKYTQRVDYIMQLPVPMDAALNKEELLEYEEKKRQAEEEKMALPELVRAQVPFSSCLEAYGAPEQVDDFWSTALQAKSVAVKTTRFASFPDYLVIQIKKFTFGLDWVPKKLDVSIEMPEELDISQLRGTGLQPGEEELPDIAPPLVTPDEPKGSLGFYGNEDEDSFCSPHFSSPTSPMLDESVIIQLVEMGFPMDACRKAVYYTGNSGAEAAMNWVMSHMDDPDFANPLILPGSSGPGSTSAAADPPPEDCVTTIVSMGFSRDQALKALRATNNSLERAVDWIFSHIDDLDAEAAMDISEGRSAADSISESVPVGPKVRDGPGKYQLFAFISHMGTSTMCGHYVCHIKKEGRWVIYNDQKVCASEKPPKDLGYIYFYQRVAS
# Method in brief: as §1
# [6] = biological target: USP54 (UniProt Q70EL1)
# Method in brief: as §1
# [7] = biological target: USP7 (UniProt Q93009)
# Method in brief: as §1
# [8] = biological target: T5, USP8 (UniProt P40818)
# T5 sequence (whole entry): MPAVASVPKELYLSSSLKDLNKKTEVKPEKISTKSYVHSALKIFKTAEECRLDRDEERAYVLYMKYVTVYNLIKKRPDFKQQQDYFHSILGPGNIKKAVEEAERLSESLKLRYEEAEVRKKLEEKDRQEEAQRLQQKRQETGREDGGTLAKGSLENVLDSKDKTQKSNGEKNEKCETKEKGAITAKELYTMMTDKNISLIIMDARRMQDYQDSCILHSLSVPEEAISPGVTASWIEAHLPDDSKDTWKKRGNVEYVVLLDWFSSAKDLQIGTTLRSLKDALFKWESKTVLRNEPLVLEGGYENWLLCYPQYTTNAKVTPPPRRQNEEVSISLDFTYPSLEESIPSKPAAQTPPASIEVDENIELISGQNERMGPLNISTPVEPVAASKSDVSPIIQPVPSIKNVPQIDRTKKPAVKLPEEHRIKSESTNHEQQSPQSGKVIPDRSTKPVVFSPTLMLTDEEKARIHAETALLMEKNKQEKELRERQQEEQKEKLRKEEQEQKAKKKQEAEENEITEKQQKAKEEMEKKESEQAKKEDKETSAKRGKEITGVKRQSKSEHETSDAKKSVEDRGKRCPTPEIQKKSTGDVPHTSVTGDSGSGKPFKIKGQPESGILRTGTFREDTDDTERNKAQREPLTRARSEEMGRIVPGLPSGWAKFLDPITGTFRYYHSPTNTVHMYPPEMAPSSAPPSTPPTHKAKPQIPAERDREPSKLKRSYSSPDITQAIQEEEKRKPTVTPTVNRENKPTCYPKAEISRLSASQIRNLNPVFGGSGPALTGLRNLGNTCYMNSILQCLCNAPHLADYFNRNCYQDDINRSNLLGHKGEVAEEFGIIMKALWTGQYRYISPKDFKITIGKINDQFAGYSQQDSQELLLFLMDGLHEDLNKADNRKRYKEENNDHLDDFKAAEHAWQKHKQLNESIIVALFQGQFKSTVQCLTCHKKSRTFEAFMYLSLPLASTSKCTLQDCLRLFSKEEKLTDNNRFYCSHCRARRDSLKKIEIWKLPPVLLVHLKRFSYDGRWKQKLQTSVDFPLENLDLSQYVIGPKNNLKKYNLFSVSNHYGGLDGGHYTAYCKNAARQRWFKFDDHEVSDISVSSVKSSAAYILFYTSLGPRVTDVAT
# Method in brief: as §1
# Sequence of USP54 (Q70EL1 whole entry): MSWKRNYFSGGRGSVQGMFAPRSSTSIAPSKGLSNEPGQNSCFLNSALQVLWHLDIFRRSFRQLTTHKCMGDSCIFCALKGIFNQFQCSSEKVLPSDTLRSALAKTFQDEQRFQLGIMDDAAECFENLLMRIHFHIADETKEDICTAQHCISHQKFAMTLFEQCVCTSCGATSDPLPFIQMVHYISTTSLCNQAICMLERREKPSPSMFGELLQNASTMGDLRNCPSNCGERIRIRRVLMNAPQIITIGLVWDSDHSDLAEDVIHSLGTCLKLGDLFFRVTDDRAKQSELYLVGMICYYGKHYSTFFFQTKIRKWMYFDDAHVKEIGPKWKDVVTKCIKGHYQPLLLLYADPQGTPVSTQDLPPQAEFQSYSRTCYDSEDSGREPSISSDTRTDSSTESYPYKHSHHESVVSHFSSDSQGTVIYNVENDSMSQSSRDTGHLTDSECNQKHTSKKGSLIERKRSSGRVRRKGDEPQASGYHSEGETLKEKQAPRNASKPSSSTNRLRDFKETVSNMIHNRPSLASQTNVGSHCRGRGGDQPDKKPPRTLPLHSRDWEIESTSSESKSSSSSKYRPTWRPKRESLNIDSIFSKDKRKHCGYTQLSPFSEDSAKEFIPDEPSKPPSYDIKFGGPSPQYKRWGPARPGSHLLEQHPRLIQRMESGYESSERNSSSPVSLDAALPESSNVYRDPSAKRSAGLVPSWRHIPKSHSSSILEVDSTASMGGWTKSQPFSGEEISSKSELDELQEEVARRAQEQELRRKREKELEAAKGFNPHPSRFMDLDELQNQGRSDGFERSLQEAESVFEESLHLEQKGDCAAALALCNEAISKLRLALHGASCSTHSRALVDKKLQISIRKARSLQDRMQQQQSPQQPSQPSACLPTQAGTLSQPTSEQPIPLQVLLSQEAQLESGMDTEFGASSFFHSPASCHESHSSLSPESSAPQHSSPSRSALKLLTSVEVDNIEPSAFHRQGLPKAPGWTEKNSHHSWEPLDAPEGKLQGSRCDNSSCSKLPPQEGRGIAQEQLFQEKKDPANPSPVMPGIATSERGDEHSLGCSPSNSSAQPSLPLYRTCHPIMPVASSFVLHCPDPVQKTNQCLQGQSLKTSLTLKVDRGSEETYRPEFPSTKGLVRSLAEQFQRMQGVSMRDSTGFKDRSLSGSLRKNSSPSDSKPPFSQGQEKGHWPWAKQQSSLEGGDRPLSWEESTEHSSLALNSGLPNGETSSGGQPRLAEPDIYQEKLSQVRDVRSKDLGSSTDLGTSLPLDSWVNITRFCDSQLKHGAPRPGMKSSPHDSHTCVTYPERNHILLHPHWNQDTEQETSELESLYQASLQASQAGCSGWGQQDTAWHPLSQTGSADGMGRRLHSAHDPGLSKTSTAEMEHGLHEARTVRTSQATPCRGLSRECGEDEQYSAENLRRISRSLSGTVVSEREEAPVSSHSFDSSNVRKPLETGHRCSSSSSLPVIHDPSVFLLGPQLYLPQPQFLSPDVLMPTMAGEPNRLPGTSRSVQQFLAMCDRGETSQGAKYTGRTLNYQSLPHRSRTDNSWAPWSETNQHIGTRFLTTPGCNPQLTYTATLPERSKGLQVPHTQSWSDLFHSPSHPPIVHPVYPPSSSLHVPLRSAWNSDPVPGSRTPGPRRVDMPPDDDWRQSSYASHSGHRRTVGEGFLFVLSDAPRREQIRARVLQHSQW
# Sequence of USP46 (P62068 whole entry): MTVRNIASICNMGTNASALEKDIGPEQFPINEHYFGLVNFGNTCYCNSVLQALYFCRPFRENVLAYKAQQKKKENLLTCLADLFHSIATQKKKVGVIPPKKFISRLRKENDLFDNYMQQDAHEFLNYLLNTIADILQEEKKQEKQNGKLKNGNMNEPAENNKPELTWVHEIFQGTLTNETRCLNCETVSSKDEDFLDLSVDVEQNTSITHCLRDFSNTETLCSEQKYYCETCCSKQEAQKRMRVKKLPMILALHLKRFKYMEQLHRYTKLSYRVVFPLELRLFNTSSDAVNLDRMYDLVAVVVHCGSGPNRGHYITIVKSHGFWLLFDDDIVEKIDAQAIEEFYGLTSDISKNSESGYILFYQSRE
# Sequence of USP7 (Q93009 whole entry, looked up): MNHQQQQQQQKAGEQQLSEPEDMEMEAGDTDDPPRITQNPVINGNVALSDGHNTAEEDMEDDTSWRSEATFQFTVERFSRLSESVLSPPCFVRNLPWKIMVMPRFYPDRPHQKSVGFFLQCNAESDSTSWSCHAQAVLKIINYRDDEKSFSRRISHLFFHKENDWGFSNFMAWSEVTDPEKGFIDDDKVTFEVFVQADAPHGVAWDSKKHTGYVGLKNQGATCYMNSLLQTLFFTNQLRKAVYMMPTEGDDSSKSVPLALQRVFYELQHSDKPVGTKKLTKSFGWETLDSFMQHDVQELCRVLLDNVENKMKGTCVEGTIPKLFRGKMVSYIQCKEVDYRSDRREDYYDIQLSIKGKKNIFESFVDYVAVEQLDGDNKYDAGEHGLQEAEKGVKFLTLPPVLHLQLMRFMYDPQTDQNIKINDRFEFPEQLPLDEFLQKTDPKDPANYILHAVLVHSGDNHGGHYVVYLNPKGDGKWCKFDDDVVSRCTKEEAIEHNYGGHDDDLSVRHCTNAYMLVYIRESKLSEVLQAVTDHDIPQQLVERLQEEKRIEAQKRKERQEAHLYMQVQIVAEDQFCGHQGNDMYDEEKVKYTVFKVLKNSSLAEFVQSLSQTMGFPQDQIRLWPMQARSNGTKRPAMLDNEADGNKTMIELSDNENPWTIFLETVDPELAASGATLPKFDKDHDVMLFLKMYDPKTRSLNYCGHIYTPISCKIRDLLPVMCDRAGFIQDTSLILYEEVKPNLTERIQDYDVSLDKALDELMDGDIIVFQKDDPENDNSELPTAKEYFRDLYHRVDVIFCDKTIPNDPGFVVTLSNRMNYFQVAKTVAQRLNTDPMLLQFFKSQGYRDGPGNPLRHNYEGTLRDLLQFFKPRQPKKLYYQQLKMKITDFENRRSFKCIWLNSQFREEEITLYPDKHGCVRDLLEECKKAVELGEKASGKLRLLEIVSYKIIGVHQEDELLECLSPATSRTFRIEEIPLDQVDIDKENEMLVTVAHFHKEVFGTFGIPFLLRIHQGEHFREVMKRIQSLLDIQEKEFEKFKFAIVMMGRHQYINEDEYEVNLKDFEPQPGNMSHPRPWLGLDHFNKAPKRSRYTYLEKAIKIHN
smiles,measurement,setting,value
Cl.Cn1ncc2c1CCCC2NC(=O)CCl (stereo not drawn),log2 ratio of Biotin-Ahx-Ub-VS probe labelling,[1],0.564
same,log2 ratio of Biotin-Ahx-Ub-VS probe labelling,[2],-0.0969
same,log2 ratio of Biotin-Ahx-Ub-VS probe labelling,[3],-1.12 (active)
same,log2 ratio of Biotin-Ahx-Ub-VS probe labelling,[4],-0.07
same,log2 ratio of Biotin-Ahx-Ub-VS probe labelling,[5],-0.277
same,log2 ratio of Biotin-Ahx-Ub-VS probe labelling,[6],0.656
same,log2 ratio of Biotin-Ahx-Ub-VS probe labelling,[7],-0.377
same,log2 ratio of Biotin-Ahx-Ub-VS probe labelling,[8],0.0774

# Source: the supplement of paper PMC11732987, “Enantioselective OTUD7B fragment discovery through chemoproteomics screening and high-throughput optimisation” (Communications Chemistry, 2025)
